Inconclusive results are not listed. Entries that show only a call come without a potency. Calls of active or inactive are those of the source. Unless noted, calls follow the shape of the dose curve; as a rule, active = well fitted curve in the direction sought with a large enough effect in the repeat runs; inconclusive = weak or mixed curves; inactive = no such curve, though single readings can be large; an effect the other way counts as inactive or inconclusive.
What was measured:
[1] = qHTS assay to identify small molecule antagonists of the glucocorticoid receptor (GR) signaling pathway - cell viability counter screen (AID 720693); also: nearly all actives have a fitted effect of over 55% in size
[2] = qHTS assay for identifying genotoxic compounds that show differential cytotoxicity against isogenic chicken DT40 cell lines with known DNA damage response pathways - wild type cell line (AID 743012); also: nearly all actives have a fitted effect of over 60% in size; also: potency is read from the fitted curve at half-maximal effect
In short: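 Quantitative HTS on parental DT40 cells: 40 h compound treatment at 37 C/5% CO2, with viability then determined by CellTiter-Glo luminescence. Values serve as the DNA repair-proficient reference for differential cytotoxicity.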

[3] = qHTS assay for identifying genotoxic compounds that show differential cytotoxicity against isogenic chicken DT40 cell lines with known DNA damage response pathways - Rev3 mutant cell line (AID 743014); also: nearly all actives have a fitted effect of over 55% in size; also: potency is read from the fitted curve at half-maximal effect
[4] = qHTS assay for identifying genotoxic compounds that show differential cytotoxicity against isogenic chicken DT40 cell lines with known DNA damage response pathways - Rad54/Ku70 mutant cell line (AID 743015); also: nearly all actives have a fitted effect of over 60% in size; also: potency is read from the fitted curve at half-maximal effect
[5] = qHTS assay to identify small molecule antagonists of the androgen receptor (AR) signaling pathway - cell viability counter screen (AID 743033; also: nearly all actives have a fitted effect of over 45% in size)
[6] = target: Androgen receptor (Homo sapiens) (UniProt P10275); test: qHTS assay to identify small molecule antagonists of the androgen receptor (AR) signaling pathway (AID 743035; active = well fitted inhibition curve with a large enough effect in the signal ratio in the repeat runs, not every such curve was filed as active; the % refers to the signal ratio; also: potency is read from the fitted curve at half-maximal effect)
Sequence of Androgen receptor (Homo sapiens) (P10275 whole entry, looked up): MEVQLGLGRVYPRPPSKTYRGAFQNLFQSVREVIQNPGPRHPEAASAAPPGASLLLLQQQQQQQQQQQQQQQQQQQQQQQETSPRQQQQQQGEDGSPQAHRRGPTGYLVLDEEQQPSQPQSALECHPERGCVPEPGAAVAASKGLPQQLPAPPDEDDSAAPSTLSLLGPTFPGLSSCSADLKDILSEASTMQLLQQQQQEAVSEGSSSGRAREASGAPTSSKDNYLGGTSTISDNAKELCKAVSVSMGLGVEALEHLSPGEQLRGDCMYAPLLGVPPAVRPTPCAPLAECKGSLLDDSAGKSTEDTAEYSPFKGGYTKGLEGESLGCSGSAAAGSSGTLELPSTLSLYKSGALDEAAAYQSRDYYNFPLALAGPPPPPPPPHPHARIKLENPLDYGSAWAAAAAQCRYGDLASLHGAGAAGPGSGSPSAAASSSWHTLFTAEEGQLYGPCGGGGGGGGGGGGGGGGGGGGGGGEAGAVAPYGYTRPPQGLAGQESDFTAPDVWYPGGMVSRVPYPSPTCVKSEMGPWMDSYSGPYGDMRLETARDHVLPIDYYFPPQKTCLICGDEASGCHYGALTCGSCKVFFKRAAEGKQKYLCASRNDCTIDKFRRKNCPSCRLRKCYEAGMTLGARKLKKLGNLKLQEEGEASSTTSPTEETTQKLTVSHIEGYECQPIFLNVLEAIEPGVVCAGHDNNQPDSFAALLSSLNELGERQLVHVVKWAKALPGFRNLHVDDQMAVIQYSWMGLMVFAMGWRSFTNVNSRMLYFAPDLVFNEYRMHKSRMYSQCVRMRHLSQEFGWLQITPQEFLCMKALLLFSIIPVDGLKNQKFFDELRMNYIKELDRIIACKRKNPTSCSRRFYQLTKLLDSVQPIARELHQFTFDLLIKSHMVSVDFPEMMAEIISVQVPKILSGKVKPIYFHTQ
In short: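 Cell line: GeneBLAzer AR-UAS-bla GripTite (HEK293). Stimulus: R1881 added after compound. Exposure: 16 h, 37C, 5% CO2. Readout: LiveBLAzer B/G FRET fluorescence after 2 h at room temperature.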

[7] = target: Androgen receptor (Homo sapiens) (UniProt P10275); test: qHTS assay to identify small molecule agonists of the androgen receptor (AR) signaling pathway using the MDA cell line (AID 743040; also: nearly all actives have a fitted effect of over 20% in size; also: potency is read from the fitted curve at half-maximal effect)
In short: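 Luminescence from ONE-Glo, read after 30 min at room temperature, reflects MMTV-driven luciferase in MDA-kb2 cells (AR- and GR-responsive). Treatment lasted 16 h at 37C, 0% CO2.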

[8] = qHTS assay to identify small molecule antagonists of the androgen receptor (AR) signaling pathway using the MDA cell line - cell viability counter screen (AID 743041; also: nearly all actives have a fitted effect of over 45% in size)
In short: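 Viability counter screen run alongside the AR antagonist reporter: cells seeded 5 h before compound, R1881 added, 16 h incubation at 37C without CO2, fluorescent CellTiter-Fluor signal quantified.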

[9] = target: Androgen receptor (Homo sapiens) (UniProt P10275); test: qHTS assay to identify small molecule antagonists of the androgen receptor (AR) signaling pathway using the MDA cell line (AID 743042; also: nearly all actives have a fitted effect of over 55% in size)
In short: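 MDA-kb2 cells (human breast carcinoma, stably carrying an MMTV-luciferase reporter responsive to AR and GR) were plated at 3,000 cells/well and preincubated 5 hr at 37C, then given compound plus R1881 agonist for 16 h. ONE-Glo luminescence was read.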

[10] = qHTS assay to identify small molecule antagonists of the thyroid receptor (TR) signaling pathway (AID 743065); also: nearly all actives have a fitted effect of over 55% in size; also: potency is read from the fitted curve at half-maximal effect
In short: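 GH3.TRE-Luc rat pituitary cells carrying two TR response elements driving luciferase were plated for 4 h, given compound plus 1 nM T3 (final), and incubated 23.5 h at 37 C. ONE-Glo luminescence measured reporter inhibition; CellTiter-Fluor fluorescence tracked cytotoxicity.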

[11] = test system: thyroid hormone receptor (rat, GH3 cells); test: qHTS assay to identify small molecule agonists of the thyroid receptor (TR) signaling pathway (AID 743066; calls by dose curve)
[12] = qHTS assay to identify small molecule antagonists of the estrogen receptor alpha (ER-alpha) signaling pathway - cell viability counter screen (AID 743074; calls by dose curve;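 also: HEK293 cells carrying ER-alpha-UAS-bla reporter stimulated with 17beta-estradiol; nearly all actives have a fitted effect of over 45% in size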)
[13] = target: Estrogen receptor (Homo sapiens) (UniProt P03372); test: qHTS assay to identify small molecule agonists of the estrogen receptor alpha (ER-alpha) signaling pathway (AID 743075; calls by dose curve;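 also: HEK293 GripTite cells with ER-alpha and UAS-driven beta-lactamase reporter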)
Sequence of Estrogen receptor (Homo sapiens) (P03372 whole entry, looked up): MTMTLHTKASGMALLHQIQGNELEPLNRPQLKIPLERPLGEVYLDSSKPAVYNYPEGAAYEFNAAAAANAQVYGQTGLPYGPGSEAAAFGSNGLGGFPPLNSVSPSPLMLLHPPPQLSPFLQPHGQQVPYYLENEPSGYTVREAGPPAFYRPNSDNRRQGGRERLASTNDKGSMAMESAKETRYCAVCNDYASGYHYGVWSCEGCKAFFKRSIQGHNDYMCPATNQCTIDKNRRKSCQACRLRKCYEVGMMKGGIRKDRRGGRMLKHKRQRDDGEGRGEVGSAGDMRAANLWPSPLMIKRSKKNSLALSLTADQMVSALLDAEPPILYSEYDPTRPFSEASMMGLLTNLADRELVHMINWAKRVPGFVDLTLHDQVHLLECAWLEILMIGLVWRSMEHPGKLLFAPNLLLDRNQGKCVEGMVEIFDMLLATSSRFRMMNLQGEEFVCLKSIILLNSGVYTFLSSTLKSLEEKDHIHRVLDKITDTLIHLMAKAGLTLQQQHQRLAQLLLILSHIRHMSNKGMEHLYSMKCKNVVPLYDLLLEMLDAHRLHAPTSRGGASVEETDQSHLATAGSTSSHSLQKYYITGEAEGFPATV

[14] = target: Estrogen receptor (Homo sapiens) (UniProt P03372); test: qHTS assay to identify small molecule agonists of the estrogen receptor alpha (ER-alpha) signaling pathway using the BG1 cell line (AID 743079); also: nearly all actives have a fitted effect of over 20% in size; also: potency is read from the fitted curve at half-maximal effect
Aromatase (Homo sapiens) = Aromatase (Homo sapiens) (UniProt P11511); test: qHTS assay to identify aromatase inhibitors (AID 743083)
Sequence of Aromatase (Homo sapiens) (P11511 whole entry, looked up): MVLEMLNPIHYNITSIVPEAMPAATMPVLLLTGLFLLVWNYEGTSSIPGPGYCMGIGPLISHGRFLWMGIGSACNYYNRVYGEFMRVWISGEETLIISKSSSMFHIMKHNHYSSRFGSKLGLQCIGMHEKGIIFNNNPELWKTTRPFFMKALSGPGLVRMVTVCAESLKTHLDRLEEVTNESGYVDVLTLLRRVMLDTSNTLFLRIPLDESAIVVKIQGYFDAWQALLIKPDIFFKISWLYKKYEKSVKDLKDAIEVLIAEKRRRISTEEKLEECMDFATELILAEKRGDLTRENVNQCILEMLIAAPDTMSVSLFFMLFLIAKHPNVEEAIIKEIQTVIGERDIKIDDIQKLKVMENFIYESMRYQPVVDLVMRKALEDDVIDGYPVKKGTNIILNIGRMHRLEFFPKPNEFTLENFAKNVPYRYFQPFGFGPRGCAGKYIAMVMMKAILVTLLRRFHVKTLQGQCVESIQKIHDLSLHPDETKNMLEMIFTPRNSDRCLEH

[15] = target: Androgen receptor (Homo sapiens) (UniProt P10275); test: qHTS assay to identify small molecule agonists of the androgen receptor (AR) signaling pathway (AID 743036; active = well fitted activation curve with a large enough effect in the signal ratio in the repeat runs, with a control signal flat, not every such curve was filed as active; the % refers to the signal ratio)
In short: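 Activation was read as beta-lactamase FRET signal from LiveBLAzer B/G substrate, added for 2 h at room temperature. Before that, GeneBLAzer AR-UAS-bla GripTite (HEK293) cells had 16 h compound exposure at 37C.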

[16] = qHTS assay to identify small molecule antagonists of the thyroid receptor (TR) signaling pathway - cell viability counter screen (AID 743064); also: nearly all actives have a fitted effect of over 50% in size
In short: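 In-well cytotoxicity read by CellTiter-Fluor (30 min, 37 C) following 23.5 h exposure of GH3 cells bearing a TRE-luciferase sensor. Compounds were added alongside 1 nM (final) T3 to drive TR transactivation.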

[17] = qHTS assay to identify small molecule antagonists of the estrogen receptor alpha (ER-alpha) signaling pathway using the BG1 cell line - cell viability counter screen (AID 743081);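 also: compound given together with 17beta-estradiol as the ER stimulus; series mostly up to about 70 µM; nearly all actives have a fitted effect of over 45% in size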
[18] = target: Estrogen receptor (Homo sapiens) (UniProt P03372); test: qHTS assay to identify small molecule antagonists of the estrogen receptor alpha (ER-alpha) signaling pathway (AID 743069; active = well fitted curve in the direction sought with a large enough effect in the signal ratio in the repeat runs, not every such curve was filed as active; the % refers to the signal ratio)
In short: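 Estradiol-stimulated ER-alpha-UAS-bla HEK293 cells, 18 hr compound exposure at 37C. LiveBLAzer B/G substrate, 2 hr RT, fluorescence read.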

[19] = qHTS assay to identify small molecule antagonists of the estrogen receptor alpha (ER-alpha) signaling pathway using the BG1 cell line (AID 743080; calls by dose curve;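 also: BG1 cells stimulated with 17beta-estradiol alongside compound; series mostly up to about 70 µM; nearly all actives have a fitted effect of over 25% in size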)
In short: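 After 5 days in phenol-red-free 10% charcoal-stripped FBS medium, BG1-Luc-4E2 cells were seeded, left 24 h at 37 C, co-treated with compounds and 17beta-estradiol for 21.5 h, then assayed for viability and luciferase.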

Compound	Potency [1]	Potency [2]	Potency [3]	Potency [4]	Potency [5]	Potency [6]	Potency [7]	Potency [8]	Potency [9]	Potency [10]	Potency [11]	Potency [12]	Potency [13]	Potency [14]	Potency (Aromatase (Homo sapiens))	Potency [15]	Potency [16]	Potency [17]	Potency [18]	Potency [19]
CC(C)OC(=O)Nc1ccc2nc(-c3cscn3)[nH]c2c1	inactive	1.68 µM (active)	1.88 µM (active)	2.37 µM (active)	inactive	4.25 µM (active)	inactive	inactive	inactive	3.76 µM (active)	inactive	inactive	inactive	2.11 µM (active)	inactive	–	–	–	–	–
CC1(C)S[C@@H]2[C@H](NC(=O)[C@H](N)c3ccc(O)cc3)C(=O)N2[C@H]1C(=O)O	inactive	inactive	inactive	inactive	inactive	–	inactive	inactive	–	inactive	inactive	inactive	–	–	inactive	inactive	inactive	inactive	–	–
CC(=O)OCC1=C(C(=O)O)N2C(=O)[C@@H](NC(=O)Cc3ccccc3)[C@H]2SC1	inactive	inactive	inactive	inactive	inactive	inactive	inactive	inactive	inactive	inactive	inactive	inactive	–	–	inactive	inactive	inactive	inactive	–	–
C1CCc2nnnn2CC1	inactive	inactive	inactive	inactive	inactive	–	–	inactive	–	inactive	inactive	inactive	inactive	inactive	–	–	inactive	inactive	inactive	inactive
O=C(O)C[C@H](O)C[C@H](O)/C=C/c1c(C2CC2)nc2ccccc2c1-c1ccc(F)cc1	inactive	0.531 µM (active)	0.0944 µM (active)	1.68 µM (active)	inactive	1.69 µM (active)	inactive	inactive	inactive	–	inactive	inactive	–	inactive	–	inactive	–	inactive	–	–
CCOc1cc(CC(=O)N[C@@H](CC(C)C)c2ccccc2N2CCCCC2)ccc1C(=O)O	inactive	inactive	inactive	inactive	inactive	inactive	11.4 µM (active)	inactive	inactive	inactive	inactive	inactive	–	–	inactive	inactive	inactive	–	–	–
Oc1ccc(Cl)c2c1CCC2	inactive	inactive	inactive	inactive	inactive	inactive	inactive	inactive	inactive	inactive	inactive	inactive	inactive	inactive	inactive	inactive	inactive	inactive	–	inactive
